The values below come from PubChem BioAssay AID1117283 (Broad Institute, 2014).

Potency and affinity values are given separately. Active and inactive are the calls of the source.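 Rule for the calls: active = fluorescent signal decreased by at least 40%; inconclusive = no clear call, values can overlap the other calls; inactive = the rest, including activity opposite to the expected direction.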

This test can be described thus: fibronectin fibrillogenesis inhibitors in fibroblasts, dose response, AH1F cells, Alexa488-fibronectin fluorescence, cherry-pick, set 2 (AID 1117283).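 Note: AH1F fibroblasts given Alexa488-labelled fibronectin at 24 nM final.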 As to conditions: Alexa488-fibronectin deposition fluorescence, overnight; series mostly up to 35 µM.
For the molecule `O=C(CSc1nc2ncc(Cl)cc2[nH]1)c1c[nH]c2ccccc12`, the call was inactive.

For the molecule `C[C@H]1CN([C@@H](C)CO)C(=O)c2cc(NC(=O)CCCN(C)C)ccc2O[C@@H]1CN(C)Cc1ccc(-c2ccccc2)cc1`, the result was inactive.

Consider `Cc1cccc(NC(=O)Nc2ccc(S(=O)(=O)Nc3onc(C)c3C)cc2)c1`, for which the outcome was inactive.

Consider `COc1ccc(CN(C2CCCC2)S(=O)(=O)c2ccc(-n3cnnn3)cc2)cc1OC`, for which the outcome was inactive.

As for `O=S(=O)(c1ccccc1F)N1CC[C@H]2[C@H](CO)Nc3ccc(-c4cccc(F)c4)cc3[C@H]21`, the molecule was classed as inactive.

Regarding `CS(=O)(=O)N1CCN(c2ccc(NC(=O)c3ccc([N+](=O)[O-])o3)cc2)CC1`, the outcome was inactive.

In the case of `Fc1cnc(N2CCN(c3ccccc3)CC2)nc1N1CCN(c2ccccc2)CC1`, the outcome was inactive.

Turning to `C[C@@H]1CN([C@H](C)CO)C(=O)c2cc(-c3ccccc3)cnc2O[C@H]1CN(C)C(=O)c1cccc(F)c1`, the molecule was called inactive.

For the molecule `CN(C)C(=O)c1ccc(-c2ccc3c(c2)[C@H]2[C@H](CCN2C(=O)c2ccc(F)cc2)[C@@H](CO)N3C)cc1`, the call was inactive.

Take `COc1cccc(CN2CCN(C(=O)c3ccc(-c4ccccc4)cc3)CC2)c1OC`: the call was inactive.

As to `CCN(Cc1ccncc1)C(=O)c1ccc2c(c1)S(=O)(=O)c1ccccc1C2=O`, the outcome was inactive.

Regarding `CC(C)CNC(=O)c1coc(=O)c(Br)c1`, the call was inactive.

On to `O=C(c1cccnc1)N1C[C@H]2[C@@H](c3ccccc31)[C@H](CO)N2CC1CCCC1`, for which the call was inactive.

Consider `CO[C@H]1CN(C)C(=O)c2ccc(NC(=O)c3ccc(-c4ccccc4)cc3)cc2OC[C@@H](C)NC[C@H]1C`, for which the outcome was inactive.

On to `Cc1ccccc1S(=O)(=O)N1CC[C@H]2[C@H](CO)Nc3ccc(-c4ccc(C#N)cc4)cc3[C@H]21`, for which the molecule was called inactive.

Consider `COC(=O)C[C@H]1CC[C@H]2[C@@H](COc3ccc(NC(=O)Cc4cccs4)cc3C(=O)N2C)O1`, for which the result was inactive.

On to `Cc1cccc(NC(=O)c2ccc(C3SCC(=O)N3CCc3ccccc3)cc2)c1` (configuration not stated), for which the outcome was inactive.

Turning to `C[C@H]1CN([C@@H](C)CO)C(=O)c2cc(NC(=O)C3CCCCC3)ccc2O[C@H]1CN(C)Cc1ccc(-c2ccccc2)cc1`, the outcome was inactive.

As for `C[C@H](CO)N1C[C@H](C)[C@@H](CN(C)Cc2ccc(-c3ccccc3)cc2)Oc2ccc(NC(=O)CCCN(C)C)cc2C1=O`, the molecule was classed as inactive.

As to `Cc1ccc(NC(=O)COC(=O)c2cc(Cl)ccc2[N+](=O)[O-])c(C)c1`, the call was inactive.

As to `Cn1cc([N+](=O)[O-])c(C(=O)Nc2cc(Oc3ccccc3)cc([N+](=O)[O-])c2)n1`, the call was inactive.

Take `CO[C@H]1CN(C)C(=O)c2ccc(NC(=O)c3ccc(-c4ccccc4)cc3)cc2OC[C@H](C)NC[C@@H]1C`: the call was inactive.

Consider `C[C@@H]1CN([C@@H](C)CO)C(=O)c2cc(-c3ccccc3)cnc2O[C@@H]1CN(C)Cc1ccccc1`, for which the result was inactive.

For the molecule `N#C[C@H]1[C@@H](c2ccccc2C2=CCCCC2)[C@@H](CO)N1S(=O)(=O)c1ccccc1`, the result was inactive.

Take `C[C@@H]1CN([C@H](C)CO)C(=O)c2cc(NC(=O)CCCN(C)C)ccc2O[C@H]1CN(C)Cc1ccc(-c2ccccc2)cc1`: the call was inactive.

For the molecule `CCOc1ccccc1NC(=O)c1c(NC(=O)CCC(=O)O)sc2c1CCCCC2`, the molecule was called inactive.

As to `Cc1cccc(N2CCN(S(=O)(=O)c3cn(C)cn3)CC2)c1C`, the molecule was classed as inactive.

For the molecule `CO[C@H]1CN(C)C(=O)c2ccc(NC(=O)Nc3cc(Cl)cc(Cl)c3)cc2OC[C@H](C)NC[C@@H]1C`, the result was inactive.

Consider `C[C@@H]1CN([C@@H](C)CO)C(=O)c2cccc(NC(=O)Nc3ccc(C(F)(F)F)cc3)c2O[C@@H]1CN(C)C(=O)Nc1cccc2ccccc12`, for which the molecule was classed as inactive.

For the molecule `COc1cccc(-c2ccc3c(c2)[C@@H]2[C@@H](CCN2S(=O)(=O)c2cccc(OC)c2)[C@@H](CO)N3)c1`, the call was inactive.

`N#Cc1ccc(-c2ccc3c(c2)[C@@H]2[C@@H](CCN2S(=O)(=O)c2cccc(F)c2)[C@@H](CO)N3)cc1`: the molecule was called inactive.

For the molecule `COCC(C)n1c(SCc2nc(N)nc(Nc3ccccc3C)n2)nc2ccccc2c1=O` (configuration not stated), the call was inactive.

`C[C@H](CO)N1C[C@H](C)[C@H](CN(C)C(=O)Nc2cccc3ccccc23)Oc2c(NC(=O)Nc3ccc(C(F)(F)F)cc3)cccc2C1=O`: the outcome was inactive.

Consider `O=c1c2cc(N3CCOCC3)ccc2[nH]c(=S)n1Cc1ccc(Cl)cc1`, for which the call was inactive.

Take `C[C@H](O)C#Cc1ccc2c(c1)O[C@H](CN(C)C)[C@H](C)CN([C@H](C)CO)S2(=O)=O`: the molecule was called inactive.

For the molecule `C[C@H](O)C#Cc1ccc2c(c1)O[C@H](CN(C)C)[C@H](C)CN([C@@H](C)CO)S2(=O)=O`, the call was inactive.

As for `CN(C)c1ccc(-c2ccnc3c2CC(C)(C(=O)NCC2CC2)O3)cc1` (configuration not stated), the molecule was called inactive.
